# Data reported in paper PMC4336329 (PLoS ONE, 2015).
# Out of some 310,000 compounds screened, about 14,000 (4.5%) showed an effect of 50% or more. Effects have a minus sign here. The entries come from a sample that favours strong results as a whole.
# Target: human ether-à-go-go-related gene (hERG) potassium channel (human, UniProt Q12809)
# Experiment: primary screen, population patch clamp on CHO cells stably expressing hERG; higher = less effect of the substance
# 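Further: peak tail current of the secondary pulse compared with the same well before compound.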
# Chain of human ether-à-go-go-related gene (hERG) potassium channel (Q12809 whole entry, looked up): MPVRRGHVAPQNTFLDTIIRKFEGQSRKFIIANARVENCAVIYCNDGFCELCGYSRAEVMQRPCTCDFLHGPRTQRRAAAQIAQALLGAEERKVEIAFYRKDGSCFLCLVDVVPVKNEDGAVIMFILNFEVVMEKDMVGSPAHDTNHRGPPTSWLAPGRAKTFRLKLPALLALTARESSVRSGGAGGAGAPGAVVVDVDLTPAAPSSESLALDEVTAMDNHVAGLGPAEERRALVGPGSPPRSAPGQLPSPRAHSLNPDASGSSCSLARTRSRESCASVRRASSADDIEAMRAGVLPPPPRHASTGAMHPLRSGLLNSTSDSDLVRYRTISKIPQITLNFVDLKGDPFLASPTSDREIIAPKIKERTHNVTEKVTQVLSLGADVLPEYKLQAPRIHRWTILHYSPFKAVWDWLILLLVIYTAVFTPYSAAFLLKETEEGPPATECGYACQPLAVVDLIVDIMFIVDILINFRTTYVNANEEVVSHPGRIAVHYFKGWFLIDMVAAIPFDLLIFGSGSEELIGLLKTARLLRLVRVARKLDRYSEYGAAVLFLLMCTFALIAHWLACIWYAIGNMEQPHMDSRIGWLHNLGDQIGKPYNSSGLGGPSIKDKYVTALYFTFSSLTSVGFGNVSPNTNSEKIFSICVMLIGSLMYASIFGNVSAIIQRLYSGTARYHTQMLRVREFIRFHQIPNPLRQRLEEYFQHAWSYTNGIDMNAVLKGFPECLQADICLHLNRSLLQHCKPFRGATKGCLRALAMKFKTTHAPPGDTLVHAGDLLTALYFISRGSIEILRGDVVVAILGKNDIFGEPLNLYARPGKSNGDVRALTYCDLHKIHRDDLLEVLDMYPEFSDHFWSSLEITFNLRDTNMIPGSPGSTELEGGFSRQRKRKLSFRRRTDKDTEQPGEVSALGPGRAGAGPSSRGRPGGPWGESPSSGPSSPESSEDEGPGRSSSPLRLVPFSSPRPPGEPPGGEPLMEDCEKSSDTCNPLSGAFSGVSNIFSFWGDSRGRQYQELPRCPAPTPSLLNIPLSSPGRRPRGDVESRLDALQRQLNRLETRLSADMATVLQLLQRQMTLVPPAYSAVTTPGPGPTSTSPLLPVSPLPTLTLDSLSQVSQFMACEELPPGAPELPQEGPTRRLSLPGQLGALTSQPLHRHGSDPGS
row,SMILES,"hERG current change (%, negative = inhibition) at 10uM [%]"
1,COc1cccc(NC(=S)N(CCN(C)C)Cc2cccs2)c1,-10.5
2,O=C(CCCN1C(=O)c2ccccc2C1=O)Nc1cccc(S(=O)(=O)NC2=NCCC2)c1,13.5
3,Cc1ccc(-c2nc(CSCC(=O)NCCCN3CCOCC3)c(C)o2)cc1,14.1
4,Cc1ccc(-n2cnnn2)cc1Cl,-18.8
5,COc1ccc(NC(=O)N[C@@H](CCSC)C(=O)O)cc1OC,-0.994
6,COc1ccc(/C=N/Nc2cc(C)nc3ccccc23)cc1,-63.3
7,Cc1ccc(CNC(=O)CN2CCN(Cc3ccc(C)cc3)C2=O)cc1,-26.5
8,O=C(Cc1ncc(C(F)(F)F)cc1Cl)N1CCN(c2cccc(Cl)c2)CC1,-60.6
9,CCN(CC(=O)Nc1ccc(Br)c(C)c1)CC(=O)NC(C)C,-4.86
10,COc1cc(/C=N/Nc2ccccn2)ccc1OCC(C)C,27.5
11,CCCc1ccc(-c2cc(C(=O)NN3CCOCC3)c3ccccc3n2)cc1,-3.8
12,COC(=O)C1=CO[C@@H](C)[C@@H]2CN(CCc3c[nH]c4ccccc34)CC[C@H]12,-57
13,Cc1c(C(=O)O)cccc1-c1ccc(/C=N/Nc2ccc(Br)cc2)o1,30.2
14,Cc1ccc(-n2cc(CNC(C)c3cnn(C)c3)c(-c3ccc(F)cc3)n2)cc1 (centres unmarked),-40
15,O=C(COC(=O)Cc1ccsc1)NCc1ccc(Cl)cc1,10.6
16,COc1ccc(-n2c(SCC(=O)O)nc3sc4c(c3c2=O)CCCC4)cc1,20.3
17,O=[N+]([O-])c1cc(CN2CCN(c3ccccc3)CC2)c(O)c2ncccc12,-7.8
18,CC(C)=CCN1CCN(Cc2cccc3c2OCO3)CC1CCO (centres unmarked),-12.6
19,COCCn1c(-c2cccs2)csc1=Nc1cccnc1,-15.3
20,CCN(CC)c1nc(Nc2ccccc2)nc(Oc2ccc(=O)[nH]n2)n1,-14.2
21,CC(C)(C)OC(=O)COc1cc(F)ccc1[N+](=O)[O-],-3.54
22,CCCCCn1c(=O)c(C(=O)NCc2ccccc2)c(O)c2ccccc21,15.2
23,O=C(NN1C(=O)c2ccccc2NC1c1ccc([N+](=O)[O-])o1)c1ccc([N+](=O)[O-])cc1 (centres unmarked),-65.5
24,Cc1ccc(CSc2nc3ccncc3n2CC(=O)Nc2cc(C)cc(C)c2)cc1,7.38
25,CSc1ccc(S(=O)(=O)NCC(=O)OCC(=O)NCc2cccs2)cc1[N+](=O)[O-],-44.5
26,CCOc1ccc(N(C(=O)CNC(=O)c2ccco2)C(C(=O)NC2CCCC2)c2ccncc2)cc1 (centres unmarked),-10.7
27,Cc1cccc(N=C2NN=C(c3ccccc3F)CS2)c1C,41.8

row,SMILES,"hERG current change (%, negative = inhibition) at 10uM [%]"
1,CCC(=O)Nc1sc2c(c1C(N)=O)CCN(Cc1ccccc1)C2.Cl,-53.3
2,CCOCC(=O)Nc1nnc(SCCOC)s1,-0.419
3,CN(C)CCNC(=S)Nc1ccc(F)c(F)c1F,22.3
4,O=C(c1cccs1)N1CCN(c2cccc(Cl)c2)CC1,-16.5
5,CCN(Cc1ccccc1)C(=O)c1cccnc1,2.64
6,Cc1ccn(CCC(=O)O)n1,26.6
7,O=C1OC2(CCCCC2)OC(=O)C1=CNc1nccs1,3.3
8,CCc1cc2c(=O)n(CCCOC)c(SCC(=O)Nc3oc(C)c4c(C)n[nH]c(=O)c34)nc2s1,-1.43
9,CCN1C(=O)NC(=O)/C(=C/c2cc(C)n(-c3sc(C)c(C)c3C#N)c2C)C1=O,-4.66
10,Cc1oc(-c2ccc(Cl)cc2)nc1CN1CCCC(C(=O)N2CCN(C(=O)c3ccco3)CC2)C1 (centres unmarked),-89.5
11,CCn1cc(C(=O)NCCCN2CCCC(C)C2)c(=O)c2cc(S(=O)(=O)N(C)C3CCCCC3)ccc21 (centres unmarked),-80.1
12,Cc1cccc(NC(=O)CSc2nncn2-c2ccccn2)c1,-1.31
13,COc1ccc2c(c1)[nH]c1c(=O)n(CCN(C)C)cnc12,-34.1
14,O=[N+]([O-])c1ccccc1Sc1nccn1Cc1ccccc1,-21.6
15,CCN(Cc1cc2cc(C)ccc2[nH]c1=O)C(=O)c1cccc([N+](=O)[O-])c1,-37.9
16,COC(=O)c1ccc(OC)cc1OCC(=O)N1CCN(c2ccc(F)cc2)CC1,-33
17,COc1ccc(NS(=O)(=O)c2ccc(O)c(C(=O)OCC(=O)N3CCCCC3)c2)cc1,-7.02
18,COc1cc(NC2c3ccccc3C(=O)N2Cc2ccc3c(c2)OCO3)cc(OC)c1 (centres unmarked),-22.4
19,Cl.OCCNCc1cc(Br)ccc1OCc1ccc(Cl)cc1,-66.6
20,COc1ccccc1OCCNC(=O)CSC(=S)N1CCCC1,-4.17
21,O=C(c1ccco1)N1CCN(Cc2nc3ccc([N+](=O)[O-])cc3c(=O)n2-c2ccccc2F)CC1,-68.3
22,Cc1cc([N+](=O)[O-])nn1CC(=O)Nc1sc2c(c1C(N)=O)CCCC2,7.62
23,Cc1ccc(C(=O)NCC(=O)NC2CCC(C)CC2)s1 (centres unmarked),2.47
24,COc1ncccc1C(=O)N1CCCC(C(=O)c2cc(F)ccc2F)C1 (centres unmarked),-9.02
25,Cn1c(SCCCC(=O)c2ccccc2)nnc1-c1ccncc1,-42.9
26,CCN(CC(=O)Nc1c(F)cccc1F)C(=O)c1csc2c1CCCC2,7.01
27,Cc1cccc(-c2nnc(SCC#N)n2Cc2ccccc2)c1,-66.6

row,SMILES,"hERG current change (%, negative = inhibition) at 10uM [%]"
1,O=c1cc(-c2ccccc2)c2ccc(O)c(CN3CCCCC3)c2o1,-8.89
2,O=C(Nc1ccc2c(c1)nc1n2CCCCC1)c1cc(S(=O)(=O)N2CCOCC2)ccc1Cl,-15.5
3,N#Cc1ccsc1NC(=O)COC(=O)c1cc(Br)ccc1O,-22.2
4,CCCn1ncc(CN2CCN(Cc3ccsc3)C(CCO)C2)c1C (centres unmarked),-5.55
5,Cc1ccc(C)c(Cn2c(=O)c3c(nc4n3CCN4Cc3ccco3)n(C)c2=O)c1,-3.76
6,O=C(Cn1cnc([N+](=O)[O-])c1)NCc1ccc(F)cc1,7.86
7,CCCCCCn1c(=O)[nH]c2c(c1=O)CCC2,-3.06
8,Cn1c(C(=O)N2CCC(C(=O)N3CCN(Cc4ccc5c(c4)OCO5)CC3)CC2)cc2sccc21,-60.6
9,CN(CC(=O)Nc1ccccc1Br)C(=O)c1cc2c(s1)CCCCC2,-1.74
10,Cc1cc(C)n(-c2cccc(CN(C)Cc3nc(-c4cnccn4)no3)c2)n1,10.8
11,COc1ccc(C2c3c(oc4ccccc4c3=O)C(=O)N2CCCN2CCOCC2)cc1 (centres unmarked),-7.15
12,CCn1c(SCC(=O)Nc2ccccc2C)nc2nc3c(cc2c1=O)COC(C)(C)C3,-21.4
13,COc1ccc(CNc2ncnc3cc(OC)c(OC)cc23)cc1,-3.69
14,CC12CCC(C(=O)Nc3ccccc3)(C/C1=N\O)C2(C)C (centres unmarked),10.9
15,Cc1ccc(NC(=S)N(CCN(C)C)Cc2cccs2)cc1,-19.3
16,CCOc1ccc(NC(=O)CSc2nc3ccccc3c(=O)n2CCNC(C)=O)cc1,-6.93
17,O=C(Oc1ccc(F)cc1)c1ccc2c(=O)n3c(nc2c1)CCC3,-21.6
18,Cc1cc(Cl)ccc1C(=O)C1CCCN(C(=O)CCN2CCCO2)C1 (centres unmarked),-1.54
19,Cc1ccccc1Cn1c(=O)n(CCCC(=O)NCc2ccco2)c(=O)c2ccccc21,-15.5
20,CCOC(=O)c1sc(NC(=O)CN2CCCC2)c(C(=O)OCC)c1C,-6.37
21,Cc1ccccc1NC(=O)C1CCN(C(=O)N2CCOc3ccccc32)CC1,-8.57
22,CC(C)(C)C(=O)N1CCN(CCN2C(=O)c3cccc4cccc(c34)C2=O)CC1,3.09
23,COC(=O)c1ccc(CSc2nc3sc(C)c(C)c3c(=O)[nH]2)cc1,0.764
24,C[C@H](NS(=O)(=O)c1ccc(Cl)c(Cl)c1)C(=O)OCc1cc(=O)n2cc(Br)ccc2n1,-63.4
25,N#Cc1ccc(COC(=O)c2cnc(Cl)c(Cl)c2)cc1,8.12
26,Cl.O=C(CN1C2=NCCCN2c2ccccc21)c1ccc(Cl)cc1Cl,-79.6
